High-throughput results as filed in PubChem BioAssay.
This is one part of a sample in which hits are shown more often than they occur.
Shiga toxin inh: A qHTS for Small Molecule Inhibitors of Shiga Toxin. Vero cells, Shiga toxin protein synthesis inhibition reporter. inhibition, % at 38.7 µM. hit rate 9.2% among 290,000; in the data active = inhibition mostly above about 28%, no sharp cut-off; inactive = mostly below about 43%; also: 0% is about no effect
RE007 growth inh: qHTS Assay for Inhibitors of the HIV-1 protein Vpr; S. pombe RE007 Vpr strain, BacTiter-Glo ATP luminescence, 24 h; Potency, µM (top dose mostly 92.2 µM), inactives show at the top dose activity change, negative = less growth, usual class: inhibitors; hit rate 0.21% among 360,000; active = well fitted falling curve with a large enough effect; inconclusive = small, poorly fitted or top-dose-only effect; inactive = no such curve, though single readings can be large or run the other way; also: potency is read from the fitted curve at half-maximal effect; % is scaled to controls: 0 for no effect and ±100 for the full control effect; nearly all actives have a fitted effect of over 50% in size
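Fission yeast RE007 carrying one integrated HIV-1 vpr copy, seeded at OD 0.01 in PMG+AL medium with 23 nL pinned compound. Grown 24 h at 30 degrees; viability read by BacTiter-Glo luminescence after 5 min.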
Tb PYK inh: qHTS of Trypanosoma Brucei Inhibitors; Potency, µM (doses to about 76.8 µM), without a hit: at the top dose activity, negative = inhibition, hits mostly inhibitors; AID 624173, 2012; hit rate 0.12% among 410,000; TbPYK enzyme, Kinase-Glo Plus ATP luminescence, 45 min; also: potency is read from the fitted curve at half-maximal effect; % is scaled to controls: 0 for no effect and ±100 for the full control effect; nearly all actives have a fitted effect of over 50% in size
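T. brucei PYK with substrate was exposed to pin-transferred compounds across a concentration series, then started with 130 uM ADP (final). After 45 min at room temperature, Kinase-Glo Plus luminescence was read, normalized and curve-fitted.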
Cycloheximide cs: Cycloheximide Counterscreen for Small Molecule Inhibitors of Shiga Toxin; cell reporter, cycloheximide protein synthesis inhibition counterscreen; max response, %; hit rate 12% among 300,000; in the data active = max response mostly above about 13%, no sharp cut-off; inactive = mostly below about 14%; also: read at 38.3 µM for the half of the compounds with a filed dose; 0% is about no effect
LmPK inh: qHTS Assay for Inhibitors of Leishmania Mexicana Pyruvate Kinase (LmPK); hit rate 0.37% among 290,000; purified LmPK, Kinase-Glo ATP luminescence, 1 h; Q27686; Potency, µM (doses to about 57.5 µM), inactives show top-dose activity change, negative = inhibition, usual class: inhibitors; also: potency is read from the fitted curve at half-maximal effect; % is scaled to controls: 0 for no effect and ±100 for the full control effect
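Kinase-Glo luminescence read after 1 h RT reaction of 0.1 nM LmPK with 0.5 mM PEP and 0.1 mM ADP. Activity scaled between uninhibited and enzyme-free controls.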
FBPA Giardia inh: qHTS Assay for Inhibitors of Fructose-1,6-bisphosphate Aldolase from Giardia Lamblia. A8B2U2. purified Giardia FBPA. Potency, µM (highest dose often 59.6 µM), for the others: top-dose activity, negative = inhibition, actives largely listed as inhibitors. hit rate 0.71% among 290,000. AID 2451, 2010; also: potency is read from the fitted curve at half-maximal effect; % is scaled to controls: 0 for no effect and ±100 for the full control effect; nearly all actives have a fitted effect of over 55% in size
Target sequence (A8B2U2 whole entry, looked up): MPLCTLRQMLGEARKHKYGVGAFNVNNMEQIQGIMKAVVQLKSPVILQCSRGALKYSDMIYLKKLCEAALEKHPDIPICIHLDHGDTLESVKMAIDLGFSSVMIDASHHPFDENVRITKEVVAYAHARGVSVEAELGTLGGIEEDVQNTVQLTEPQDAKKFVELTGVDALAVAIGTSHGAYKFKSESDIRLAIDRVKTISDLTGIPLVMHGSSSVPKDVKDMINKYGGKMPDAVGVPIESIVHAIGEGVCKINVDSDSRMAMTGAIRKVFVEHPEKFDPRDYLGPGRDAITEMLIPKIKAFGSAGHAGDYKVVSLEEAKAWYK
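40 nM FBPA preincubated 10 min at RT with compound (up to 57.5 uM final), then substrate plus GAPDH/TPI/NAD/arsenate coupling and diaphorase/resazurin added. Fluorescence read after 20 min at RT, 525/598 nm.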
The depositor's hits bear a star; ? = inconclusive; . = not tested or not shown; + = active, no number; [ ] = remark or other dose. Unless noted, calls follow the shape of the dose curve; as a rule, active = well fitted curve in the direction sought with a large enough effect; inconclusive = small, poorly fitted or top-dose-only effect, or another doubt; inactive = no such curve, though single readings can be large; an effect the other way counts as inactive or inconclusive.

SMILES | Shiga toxin inh | RE007 growth inh | Tb PYK inh | Cycloheximide cs | LmPK inh | FBPA Giardia inh
O=C(Oc1ccc(Oc2ccccc2)cc1)N1CCC(O)CC1 | 60* | -13% | -16% | 52* | -3% | -9%
COc1ccccc1-c1cccc([C@@H]2C[C@H]3[C@H](CON3C)CN2C(=O)C(C)(C)C)c1 | . | 3% | -5% | . | . | .
CCc1ccc(-c2nc(CN3CCCC(C(=O)NCc4ccc(C)cc4)C3)c(C)o2)cc1 (configuration not stated) | . | . | -3% | . | . | .
COc1ccc(OCc2n[nH]c(=S)n2Cc2ccco2)cc1 | 49 | 2% | 2.8µM* | 12 | -13% | 0%
COc1ccccc1N1C(=O)C2C(c3ccc(F)cc3)NN(C(=O)c3ccc(C)cc3)C2C1=O (configuration not stated) | 7 | 9% | -5% | 12 | 1% | -1%
Cc1nn(CCc2n[nH]c(=S)n2-c2ccc(F)c(Cl)c2)c(C)c1[N+](=O)[O-] | -10 | -9% | 6.3µM* | -3 | ? | -9%
COc1ccc(CCCc2nc3ccccc3[nH]2)cc1 | 70 | -24% | -1% | 22* | 3% | -6%
O=C(Nc1ccccn1)Nc1ccccc1Cl | 50* | -8% | 1% | 32* | 0% | -1%
COc1ccc(CNC(=O)c2ccc3c(c2)N(Cc2cccc(Cl)c2)C(=O)c2ccccc2S3)c(OC)c1 | . | . | 7% | . | . | .
COc1ccccc1NS(=O)(=O)c1cccc(C(=O)N2CCN(Cc3ccc4c(c3)OCO4)CC2)c1 | . | -12% | -4% | . | . | .
S=c1[nH]nc(COc2ccc3ccccc3c2)o1 | 43* | 0% | ? | 15 | 2% | 10%
c1ccc(-c2nc3ccccc3[nH]2)cc1 | 47* | -22% | 4% | 31* | ? | 10%
COC(=O)c1ccc(-c2nc3ccccc3[nH]2)cc1 | + | ? | -21% | 63* | ? | 0%
CSc1ccc(/C=N/NC(=O)c2sccc2C)cc1 | 64* | -21% | -16% | 46* | ? | 0%
Nc1ccc(C(=O)CC(=O)Nc2ccc(Cl)cc2)cc1 | 39 | -14% | 3% | 18* | 4% | 3%
CSc1ccc(/C=N/NC(=O)c2ccc(C)c(C)c2)cc1 | 52* | 3% | -6% | 44* | 6% | -8%
CC1(CC(=O)N/N=C/c2ccc(-c3ccc(C(=O)O)cc3)o2)OCCO1 | 20 | -1% | -10% | 21 | 0% | 1%
N[C@@](C(=O)O)(c1ccc(P(=O)(O)O)cc1)C1CC1 | . | . | . | . | . | -26%
Cc1cnc(C(=O)Nc2cc(F)ccc2C)cn1 | 26 | -16% | -9% | 12 | -10% | 1%
O=C(c1c(Cl)nc2sccn12)N(C(=O)c1c(Cl)nc2sccn12)c1ccc(Cl)cn1 | 187* | 5% | -7% | 80* | -2% | -3%
CCc1nnc2c(NCc3cccc(OC)c3)nc3ccccc3n12 | . | . | 1% | . | . | .
Cc1cc(/C=C2/SC(=O)N(CC(=O)N3CCOCC3)C2=O)c(C)n1-c1ccccc1F | 47* | -8% | 4% | 22* | 0% | -26%
Cc1ccc(NC(=O)CNC(C)c2ccccc2)cc1 (configuration not stated) | 50* | 0% | -5% | 29* | -2% | -19%
COc1ccc(C2(C#N)CCC(=O)N2c2ccccc2)cc1 (configuration not stated) | -2 | 13% | 5% | -4 | 2% | 2%
Cc1n[nH]c(=O)n1-c1ccc(OCc2ccccc2)cc1 | 92* | -9% | -11% | 53* | -5% | -3%
SMILES | Shiga toxin inh | RE007 growth inh | Tb PYK inh | Cycloheximide cs | LmPK inh | FBPA Giardia inh
CN(C)c1ccc(C(CNS(=O)(=O)c2ccc(Br)cc2)N2CCCC2)cc1 (configuration not stated) | . | . | 0% | . | . | .
CC(C)c1ccccc1NC(=O)Nc1ccc(F)cc1F | 23 | 5% | 6% | 9.9* | 1% | 0%
Cc1cccc(OC(=O)CSc2nnc(-c3cccs3)o2)c1C | . | . | -4% | . | . | .
CC(=O)N1CC2(CC2)CC1c1ccccc1 (configuration not stated) | . | . | . | . | . | 4%
Cn1nc(C(C)(C)C)cc1C(=O)N1CCCCC1c1cc(C(=O)NCc2cccnc2)no1 (configuration not stated) | . | 3% | -3% | . | . | .
O=C(O)CC1OCC=C2CN3CCC45c6ccccc6NC4C1C2CC35 (configuration not stated) | -15 | 1% | 6% | -1 | -4% | -10%
CC1(C)SC(=Nc2ccccc2)N(S(=O)(=O)c2ccccc2)C1=O | 7 | 17% | -9% | -4 | 3% | 5%
CCN1C(=O)/C(=C/N(C)c2ccccc2)OC1=S | 67* | -10% | -4% | 25* | -8% | 2%
COc1ccc(NC(=O)Nc2ccc(F)cc2F)cc1 | 68* | -9% | 0% | 38* | ? | 3%
O=C(NCCc1ccccc1)c1n[nH]c(=O)c2ccccc12 | 26 | 10% | 1% | 27* | 7% | 1%
O=C1CC(=O)N(c2ccccc2)C(=O)N1c1ccccc1 | 18 | 13% | -3% | 17* | -7% | -8%
CC(C)(C)c1ccc(-c2noc(-c3ccc4c(c3)CCO4)n2)cc1 | 35* | 4% | -1% | 21* | -2% | 1%
CCc1ccccc1Oc1nc(NCCOC)nc2cc(-c3ccccc3)sc12 | . | 14% | 4% | . | . | .
O=C(O)c1ccc(N2C(=O)CC(N3CCC(c4nc5ccccc5[nH]4)CC3)C2=O)cc1 (configuration not stated) | -6 | 0% | -12% | 1 | 0% | ?
Cc1nn(CCc2n[nH]c(=S)n2-c2cccc(Cl)c2)c(C)c1[N+](=O)[O-] | -14 | -1% | ? | -8 | 8.9µM* | -5%
CCNC(=O)C1CCCN(C(=O)c2cccc(OC(F)(F)F)c2)CC1 (configuration not stated) | . | 6% | -12% | . | . | .
O=C(O)c1ccccc1C(=O)O | . | 8% | 4% | . | . | .
CCOC(=O)c1c(NC(C)=O)sc(C(=O)NC2CCCC2)c1C | -7 | 10% | -2% | -6 | -1% | 11%
CCN1C(=O)/C(=C2\Sc3ccccc3N2CC)OC1=S | 11 | 4% | 0% | 1 | 3% | 1%
CCC(C)NC(=O)c1ccc(CSCc2ccc(Cl)cc2)o1 (configuration not stated) | 2 | -13% | -1% | -1 | 2% | 5%
O=C(O)c1cccc2[nH]c(C(F)(F)F)nc12 | -5 | -4% | -12% | -3 | -4% | -25%
Cc1ccc(NC(=O)N2CCN(c3ncccc3C(F)(F)F)CC2)cc1 | 26 | 22% | -7% | 15* | -1% | -5%
Fc1cc2nc(-c3ccncc3)[nH]c2cc1F | 71 | -5% | -12% | 24* | -8% | -6%
Cn1c(=O)[nH]c(=O)c2c1nc(Br)n2CCCc1ccccc1 | -12 | . | . | -2 | -2% | -6%
